Data on five molecules can be found in PubChem BioAssay AID720511 (Broad Institute, 2013).

The whole screen tested about 350,000 compounds, of which about 1,300 (0.37%) were called active.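 How the source made its calls: active means mean added fluorescence quench of at least 8% versus neutral control, with both replicates also reaching 8%; inconclusive means only one of the mean or replicate conditions met; inactive means mean below 8% and not both replicates reaching 8%.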 For the sample, actives were picked, then their nearest neighbours and some compounds at random.

This experiment in a line: F508del CFTR correction, initial screen, CFBE line, single point (AID 720511).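 Further: cells transiently co-express mutant CFTR-F508del with the halide-sensitive YFP; corrector assay measuring rescue of mutant channel to the surface after 24 h compound exposure.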 As to conditions: CFBE cells, YFP halide quenching, at 7.58 µM, active compounds read high.
On to `C[C@]12CCC3C(CC[C@H]4[C@H](O)[C@H](O)CC[C@]34C)C1CCC2=O` (stereo not given in full), for which the activity (quench increase) was 11.1% (active). Then `C[C@]12CCC3C(CC[C@H]4[C@H](O)[C@H](O)CC[C@]34C)C1CC[C@@H]2O` (stereo not given in full), with 0.916% (inactive); and `C[C@]12CCC3C(CC[C@H]4C[C@@H](O)CC[C@]34C)C1C[C@@H](O)[C@H]2O` (stereo not given in full), with 1.25% (inactive). `COC(=O)C1=C(c2ccc(OCc3ccccc3)cc2)C[C@@H]2CC[C@H]1N2C(=O)NCc1ccc(Cl)cc1`: the activity (quench increase) was 4.11% (inactive). Then `C/C=C/c1ccc(C2[C@@H]3CN(Cc4cncnc4)C[C@H]2N3)cc1` (stereo not given in full), with 2.42% [% fluorescence drop versus neutral controls, stimulated with forskolin plus potentiator P3] (inactive).
